Drawing on PubChem BioAssay (NCI), this text covers growth inhibition for ten compounds.

Compounds without any hit were thinned out: in the full panel of roughly 79,000, 15% have a hit. A number with no mark means an inactive call. The source made the active and inactive calls. Rule as the data show it: active = growth inhibition above about 70%; inactive = the rest.

Assay [1] is described as follows: NCI Yeast Anticancer Drug Screen. Data for the rad50 strain (AID 155).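 Also: 0% = growth of vehicle-only cultures of the same strain.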 To be noted: S. cerevisiae rad50 strain growth inhibition, active compounds read high. A digest of the protocol: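 Vehicle-treated cultures provide the reference for the growth inhibition reported for compound-exposed, repair-deficient yeast.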
Assay [2] is described as follows: NCI Yeast Anticancer Drug Screen. Data for the mec2-1 strain (AID 157). To be noted: S. cerevisiae mec2-1 strain, active compounds read high. An outline of the steps:
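Mutant yeast (mec2-1) grown with compound; growth inhibition relative to vehicle control reported.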

A short description of assay [3]: NCI Yeast Anticancer Drug Screen. Data for the sgs1 mgt1 strain (AID 161).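 Also: 0% = growth of cultures given vehicle only.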 To be noted: S. cerevisiae sgs1 mgt1 strain, active compounds read high. A digest of the protocol:
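This yeast growth screen uses a strain with defined DNA-repair lesions; compound-treated growth is compared with vehicle-treated growth.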

A short description of assay [4]: NCI Yeast Anticancer Drug Screen. Data for the cln2 rad14 strain (AID 165).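 Also: 0% = growth equal to vehicle treated cultures.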 To be noted: S. cerevisiae cln2 rad14 strain, active compounds read high. A digest of the protocol: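 Readout is yeast growth inhibition versus vehicle-treated controls, using a strain with cln2 and rad14 alterations exposed to compound.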
Assay [5] is described as follows: NCI Yeast Anticancer Drug Screen. Data for the bub3 strain (AID 167). To be noted: S. cerevisiae bub3 mutant strain, active compounds read high. An outline of the steps: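 Mutant yeast screening strain plus compound; vehicle-treated cultures serve as the 0% inhibition reference.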
The nature of assay [6]: NCI Yeast Anticancer Drug Screen. Data for the mlh1 rad18 strain (AID 175). The settings on record: S. cerevisiae mlh1 rad18 strain growth inhibition, active compounds read high. An outline of the steps:
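Genetically defined yeast (DNA repair-deficient) exposed to compounds; growth inhibition determined relative to vehicle.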

Setting [7] is: at 5.0 µM (retest, dose inferred, filed as 0.5).
The mark [8] stands for this setting: at 50.0 µM (retest, dose inferred, filed as 5.0).

Turning to `C[C@]12CCC(O)CC1=CC[C@@H]1[C@@H]2CC[C@]2(C)C(=O)[C@H](n3ccnc3)C[C@@H]12` (some centres undefined), the growth inhibition was 21% in assay [1] (setting [7]); 54% in assay [1] (setting [8]); 41.9% in assay [1] (at 50.0 µM); 12% in assay [2] (setting [7]); 46% in assay [2] (setting [8]); 58% in assay [2] (at 50.0 µM). Besides, the growth inhibition in assay [3] (setting [7]) was 18%; in assay [3] (setting [8]), 62%; in assay [3] (at 50.0 µM) it was 52.2%; in assay [4] (setting [7]) it was 29%; in assay [4] (setting [8]), 51%; in assay [4] (at 50.0 µM), 38.2%. For the same compound, the growth inhibition was 20% in assay [5] (setting [7]); 56% in assay [5] (setting [8]); 38.9% in assay [5] (at 50.0 µM); 19% in assay [6] (setting [7]); 51% in assay [6] (setting [8]); 75.6% (active) in assay [6] (at 50.0 µM).

With `COc1cccc(C2N(Cc3ccc(N(CCCl)CCCl)cc3C)CCCN2Cc2ccc(N(CCCl)CCCl)cc2C)c1O`, the growth inhibition in assay [1] (setting [7]) was 7%; in assay [1] (setting [8]), 94% (active); in assay [1] (at 50.0 µM) it was 27.6%; in assay [2] (setting [7]), -2%; in assay [2] (setting [8]), 96% (active); in assay [2] (at 50.0 µM) it was 10.2%. Besides, the growth inhibition in assay [3] (setting [7]) is -2%; in assay [3] (setting [8]), 97% (active); in assay [3] (at 50.0 µM), 64.5%; in assay [4] (setting [7]) it was -5%; in assay [4] (setting [8]), 82% (active); in assay [4] (at 50.0 µM), -12.6%. Further, the growth inhibition is -6% in assay [5] (setting [7]); 89% (active) in assay [5] (setting [8]); 0.75% in assay [5] (at 50.0 µM); 8% in assay [6] (setting [7]); 93% (active) in assay [6] (setting [8]); 40.1% in assay [6] (at 50.0 µM).

Consider `CC(C)CC[CH2][Pb]([CH2]CCC(C)C)([CH2]CCC(C)C)[O]C(=O)C(Cl)(Cl)Cl`, for which the growth inhibition in assay [1] (setting [7]) was 14%; in assay [1] (setting [8]) it was 98% (active); in assay [1] (at 50.0 µM), 99.1% (active); in assay [2] (setting [7]) it was 8%; in assay [2] (setting [8]) it was 99% (active); in assay [2] (at 50.0 µM) it was 98.9% (active). In addition, the growth inhibition in assay [3] (setting [7]) is 17%; in assay [3] (setting [8]), 94% (active); in assay [3] (at 50.0 µM), 98.4% (active); in assay [4] (setting [7]), -1%; in assay [4] (setting [8]), 95% (active); in assay [4] (at 50.0 µM), 98.8% (active). Besides, the growth inhibition was 2% in assay [5] (setting [7]); 98% (active) in assay [5] (setting [8]); 99% (active) in assay [5] (at 50.0 µM); 6% in assay [6] (setting [7]); 94% (active) in assay [6] (setting [8]); 98.7% (active) in assay [6] (at 50.0 µM).

Regarding `CC[S+](C)c1ccc(-c2c3nc(c(-c4ccc([S+](C)CC)cc4)c4ccc([nH]4)c(-c4ccc([S+](C)CC)cc4)c4nc(c(-c5ccc([S+](C)CC)cc5)c5ccc2[nH]5)C=C4)C=C3)cc1` (centres undefined), the growth inhibition in assay [1] (setting [7]) was 95% (active); in assay [1] (setting [8]), 95% (active); in assay [1] (at 50.0 µM) it was 86.8% (active); in assay [2] (setting [7]), 98% (active); in assay [2] (setting [8]), 97% (active); in assay [2] (at 50.0 µM) it was 90.7% (active). For the same compound, the growth inhibition was 73% (active) in assay [3] (setting [7]); 97% (active) in assay [3] (setting [8]); 91.8% (active) in assay [3] (at 50.0 µM); 56% in assay [4] (setting [7]); 96% (active) in assay [4] (setting [8]); 89.5% (active) in assay [4] (at 50.0 µM). The values for the growth inhibition in assay [5] (setting [7]), in assay [5] (setting [8]) and in assay [5] (at 50.0 µM) were 94% (active), 96% (active) and 89% (active), respectively.

As to `[C-]#[O+].[C-]#[O+].[Mo].c1ccc([PH+](CC[PH+](c2ccccc2)c2ccccc2)c2ccccc2)cc1.c1ccc([PH+](CC[PH+](c2ccccc2)c2ccccc2)c2ccccc2)cc1`, the growth inhibition is 0% in assay [1] (setting [7]); 65% in assay [1] (setting [8]); 2% in assay [1] (at 50.0 µM); 2% in assay [2] (setting [7]); 52% in assay [2] (setting [8]); 59.3% in assay [2] (at 50.0 µM). Besides, the growth inhibition in assay [3] (setting [7]) is -1%; in assay [3] (setting [8]), 41%; in assay [3] (at 50.0 µM), 1.3%; in assay [4] (setting [7]), -2%; in assay [4] (setting [8]), 71% (active); in assay [4] (at 50.0 µM), 2.55%. For the same compound, the growth inhibition is 0% in assay [5] (setting [7]); 76% (active) in assay [5] (setting [8]); -1.85% in assay [5] (at 50.0 µM); 4% in assay [6] (setting [7]); 80% (active) in assay [6] (setting [8]); -0.8% in assay [6] (at 50.0 µM).

For the compound `C[N+](C)(C)CC1CCCc2ccccc2C1=O` (centres undefined), the growth inhibition in assay [1] (setting [7]) is 22%; in assay [1] (setting [8]) it was 90% (active); in assay [1] (at 50.0 µM), 88% (active); in assay [2] (setting [7]), 20%; in assay [2] (setting [8]), 97% (active); in assay [2] (at 50.0 µM), 85.9% (active). The growth inhibition in assay [3] (setting [7]) is 17%; in assay [3] (setting [8]) it was 88% (active); in assay [3] (at 50.0 µM), 91.3% (active); in assay [4] (setting [7]), 6%; in assay [4] (setting [8]), 43%; in assay [4] (at 50.0 µM), 81% (active). The growth inhibition in assay [5] (setting [7]) was 32%; in assay [5] (setting [8]), 99% (active); in assay [5] (at 50.0 µM), 88.1% (active); in assay [6] (setting [7]), 30%; in assay [6] (setting [8]), 98% (active); in assay [6] (at 50.0 µM) it was 90.5% (active).

Consider `CC(=O)[O][Hg][c]1c(C)c(C)cc(C)c1C`, for which the growth inhibition was 99% (active) in assay [1] (setting [7]); 96% (active) in assay [1] (setting [8]); 90.1% (active) in assay [1] (at 50.0 µM); 100% (active) in assay [2] (setting [7]); 98% (active) in assay [2] (setting [8]); 91.2% (active) in assay [2] (at 50.0 µM). The growth inhibition is 99% (active) in assay [3] (setting [7]); 98% (active) in assay [3] (setting [8]); 87.7% (active) in assay [3] (at 50.0 µM); 99% (active) in assay [4] (setting [7]); 98% (active) in assay [4] (setting [8]); 85.7% (active) in assay [4] (at 50.0 µM). Moreover, the growth inhibition is 99% (active) in assay [5] (setting [7]); 97% (active) in assay [5] (setting [8]); 84.2% (active) in assay [5] (at 50.0 µM); 99% (active) in assay [6] (setting [7]); 96% (active) in assay [6] (setting [8]); 76.2% (active) in assay [6] (at 50.0 µM).

For `CN(CCCl)c1ccc(/C=C/C2=[N+](C)c3ccccc3C2(C)C)cc1`, the growth inhibition in assay [1] (setting [7]) was -6%; in assay [1] (setting [8]) it was 98% (active); in assay [1] (at 50.0 µM) it was 99.5% (active); in assay [2] (setting [7]), -3%; in assay [2] (setting [8]) it was 98% (active); in assay [2] (at 50.0 µM), 99.5% (active). The growth inhibition in assay [3] (setting [7]) is -6%; in assay [3] (setting [8]), 98% (active); in assay [3] (at 50.0 µM), 99.7% (active); in assay [4] (setting [7]), -2%; in assay [4] (setting [8]) it was 98% (active); in assay [4] (at 50.0 µM) it was 98.4% (active). The growth inhibition in assay [5] (setting [7]) is -3%; in assay [5] (setting [8]), 99% (active); in assay [5] (at 50.0 µM) it was 99.2% (active); in assay [6] (setting [7]), 9%; in assay [6] (setting [8]), 98% (active); in assay [6] (at 50.0 µM) it was 98.7% (active).

Regarding `CN(C)c1ncnc2c1ncn2C1OC(CO)C2NP(=O)(N(CCCl)CCCl)OC21` (centres undefined), the growth inhibition in assay [1] (setting [7]) is 1%; in assay [1] (setting [8]), 80% (active); in assay [1] (at 50.0 µM), 87.9% (active); in assay [2] (setting [7]) it was -3%; in assay [2] (setting [8]), 24%; in assay [2] (at 50.0 µM), -1.35%. Besides, the growth inhibition in assay [3] (setting [7]) is -3%; in assay [3] (setting [8]), 63%; in assay [3] (at 50.0 µM), 71.2% (active); in assay [4] (setting [7]) it was 8%; in assay [4] (setting [8]) it was 5%; in assay [4] (at 50.0 µM), 13.6%. The growth inhibition is 0% in assay [5] (setting [7]); 48% in assay [5] (setting [8]); 12.6% in assay [5] (at 50.0 µM); -17% in assay [6] (setting [7]); 23% in assay [6] (setting [8]); 28.4% in assay [6] (at 50.0 µM).

As for `C/C(=N\N=C(/[Se])N1CCC(C)CC1)c1ccccn1`, the growth inhibition in assay [1] (setting [7]) was 27%; in assay [1] (setting [8]) it was 94% (active); in assay [1] (at 50.0 µM), 94.5% (active); in assay [2] (setting [7]) it was 24%; in assay [2] (setting [8]), 91% (active); in assay [2] (at 50.0 µM) it was 96% (active). In addition, the growth inhibition in assay [3] (setting [7]) is 9%; in assay [3] (setting [8]), 71% (active); in assay [3] (at 50.0 µM), 99.2% (active); in assay [4] (setting [7]), 4%; in assay [4] (setting [8]) it was -9%; in assay [4] (at 50.0 µM) it was 47%. The growth inhibition in assay [5] (setting [7]) is 6%; in assay [5] (setting [8]), 20%; in assay [5] (at 50.0 µM) it was 84.5% (active).
